Measured values as given in PubChem BioAssay (NCATS).
Values joined by “and” are separate entries in the source; they are usually repeats but may differ in a detail not shown here. Equal entries are not always repeated. Inconclusive results are not listed. A call without a number means that no potency is given here. Active and inactive are the calls of the source. Unless noted, calls follow the shape of the dose curve; as a rule, active = well fitted curve in the direction sought with a large enough effect; inconclusive = small, poorly fitted or top-dose-only effect, or another doubt; inactive = no such curve, though single readings can be large; an effect the other way counts as inactive or inconclusive. Where a SMILES comes first, the peptide text is derived from it. Bridges are numbered along the chain shown (N, C = ends). [ ]: non-standard residue; d: D form. The star is where a group is joined. X1 = CCC(C)C(N)C1=NC(C(=O)*)CS1; dOrn = NCCC[C@@H](N)C(=O)O

Legend:
[1] = molecular target: Cytochrome P450 2D6 (Homo sapiens) (UniProt P10635); assay: Cytochrome P450 family 2 subfamily D member 6 (CYP2D6) small molecule antagonists: luciferase biochemical (cell-free) qHTS assay (AID 1645840; active = well fitted curve in the direction sought with a large enough effect in the repeat runs; an effect the other way counts as inactive or inconclusive; also: nearly all actives have a fitted effect of over 55% in size; also: potency is read from the fitted curve at half-maximal effect)
Method in brief: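 P450-Glo CYP2D6 system: proluciferin substrate converted by enzyme to luciferin, read by luminescence proportional to activity. Enzyme-substrate mix with compound 10 min at room temperature, then NADPH regeneration 1 h before detection reagent.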

[2] = molecular target: Cytochrome P450 2C9 (Homo sapiens) (UniProt P11712); assay: Cytochrome P450 family 2 subfamily C member 9 (CYP2C9) small molecule antagonists: luciferase biochemical (cell-free) qHTS assay (AID 1645842; active = well fitted curve in the direction sought with a large enough effect in the repeat runs; an effect the other way counts as inactive or inconclusive; also: nearly all actives have a fitted effect of over 55% in size; also: potency is read from the fitted curve at half-maximal effect)
Method in brief: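 P450-Glo CYP2C9 system: proluciferin substrate with enzyme in mix containing 0.4% BSA, 10 min at room temperature, then NADPH regeneration solution added and incubated 1 h at 37C. Detection reagent stopped reaction; luminescence read after 20 min as RLU.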

[3] = Primary qHTS for inhibitors of nuclear receptor binding SET domain protein 2 (NSD2) in an isogenic RCH-ACV NSD2 p.E1099K mutant (9B) (AID 1645876); also: nearly all actives have a fitted effect of over 70% in size; also: potency is read from the fitted curve at half-maximal effect
[4] = Primary qHTS for inhibitors of nuclear receptor binding SET domain protein 2 (NSD2) in an RCH-ACV wild type WT cells (2C) (AID 1645877); also: nearly all actives have a fitted effect of over 70% in size; also: potency is read from the fitted curve at half-maximal effect
[5] = molecular target: N-terminal Xaa-Pro-Lys N-methyltransferase 1 (Homo sapiens) (UniProt Q9BV86); assay: Confirmatory qHTS for Inhibitors of N-terminal methyltransferase 1 (NTMT1): MTaseGlo Assay (AID 1645874); also: potency is read from the fitted curve at half-maximal effect; nearly all actives have a fitted effect of over 65% in size
Method in brief: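 Inhibition was derived from luminescence after SAH-to-ATP conversion, scaled between no-enzyme and DMSO wells, then fitted by 4-parameter Hill. Conditions: 125 nM NTMT1, 100 uM SAM, 1 uM SPKRIA, 30 min RT.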

[6] = molecular target: Cytochrome P450 3A4 (Homo sapiens) (UniProt P08684); assay: Cytochrome P450 family 3 subfamily A member 4 (CYP3A4) small molecule antagonists: luciferase qHTS assay (AID 1645841; active = well fitted curve in the direction sought with a large enough effect in the repeat runs; an effect the other way counts as inactive or inconclusive; also: nearly all actives have a fitted effect of over 45% in size)
Method in brief: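 P450-Glo CYP3A4 enzyme with proluciferin substrate preincubated 10 min with compound at room temperature, then NADPH regeneration 1 h. Luciferin detection reagent added for 20 min; luminescence recorded. Ketoconazole positive control.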

Cytochrome P450 2C9 (Homo sapiens), sequence (P11712 whole entry, looked up): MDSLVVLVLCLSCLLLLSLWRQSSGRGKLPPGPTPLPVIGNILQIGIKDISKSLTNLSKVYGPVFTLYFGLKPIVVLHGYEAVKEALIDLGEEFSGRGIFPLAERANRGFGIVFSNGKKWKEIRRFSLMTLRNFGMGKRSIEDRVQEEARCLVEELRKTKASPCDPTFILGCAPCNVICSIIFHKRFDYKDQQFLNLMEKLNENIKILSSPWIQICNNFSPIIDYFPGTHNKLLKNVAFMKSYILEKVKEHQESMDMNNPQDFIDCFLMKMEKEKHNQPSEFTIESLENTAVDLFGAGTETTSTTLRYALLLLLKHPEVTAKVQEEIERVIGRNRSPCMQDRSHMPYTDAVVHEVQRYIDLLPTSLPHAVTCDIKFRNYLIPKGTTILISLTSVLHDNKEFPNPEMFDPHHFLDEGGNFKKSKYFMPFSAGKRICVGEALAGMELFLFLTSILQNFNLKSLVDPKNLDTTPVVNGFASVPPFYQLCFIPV
Cytochrome P450 2D6 (Homo sapiens), sequence (P10635 whole entry, looked up): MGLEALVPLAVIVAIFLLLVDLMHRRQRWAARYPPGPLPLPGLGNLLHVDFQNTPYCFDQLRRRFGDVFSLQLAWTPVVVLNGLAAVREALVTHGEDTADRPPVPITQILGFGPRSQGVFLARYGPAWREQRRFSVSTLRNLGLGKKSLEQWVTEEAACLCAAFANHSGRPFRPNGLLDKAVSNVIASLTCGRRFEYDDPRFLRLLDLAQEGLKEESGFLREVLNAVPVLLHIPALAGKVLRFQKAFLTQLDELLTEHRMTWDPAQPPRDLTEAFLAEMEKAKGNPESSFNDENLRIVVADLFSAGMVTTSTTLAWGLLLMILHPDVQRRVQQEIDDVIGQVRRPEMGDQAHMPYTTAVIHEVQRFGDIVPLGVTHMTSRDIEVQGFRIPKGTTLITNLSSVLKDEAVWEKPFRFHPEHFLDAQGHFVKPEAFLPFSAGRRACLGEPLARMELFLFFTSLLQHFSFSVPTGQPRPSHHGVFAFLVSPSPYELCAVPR
Cytochrome P450 3A4 (Homo sapiens), sequence (P08684 whole entry, looked up): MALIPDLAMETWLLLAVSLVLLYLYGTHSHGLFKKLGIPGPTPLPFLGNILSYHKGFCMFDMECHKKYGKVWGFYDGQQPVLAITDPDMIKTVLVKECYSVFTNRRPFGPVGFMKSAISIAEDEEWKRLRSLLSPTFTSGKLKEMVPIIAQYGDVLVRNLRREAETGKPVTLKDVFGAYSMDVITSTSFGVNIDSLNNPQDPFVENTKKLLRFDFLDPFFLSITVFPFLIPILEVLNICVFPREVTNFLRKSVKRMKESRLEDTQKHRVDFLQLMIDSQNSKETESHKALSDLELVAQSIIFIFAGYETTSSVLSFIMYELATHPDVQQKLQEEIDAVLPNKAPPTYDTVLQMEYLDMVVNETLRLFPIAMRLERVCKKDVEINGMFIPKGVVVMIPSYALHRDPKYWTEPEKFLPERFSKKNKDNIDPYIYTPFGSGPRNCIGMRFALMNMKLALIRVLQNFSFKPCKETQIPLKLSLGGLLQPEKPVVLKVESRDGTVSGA
N-terminal Xaa-Pro-Lys N-methyltransferase 1 (Homo sapiens), sequence (Q9BV86 whole entry, looked up): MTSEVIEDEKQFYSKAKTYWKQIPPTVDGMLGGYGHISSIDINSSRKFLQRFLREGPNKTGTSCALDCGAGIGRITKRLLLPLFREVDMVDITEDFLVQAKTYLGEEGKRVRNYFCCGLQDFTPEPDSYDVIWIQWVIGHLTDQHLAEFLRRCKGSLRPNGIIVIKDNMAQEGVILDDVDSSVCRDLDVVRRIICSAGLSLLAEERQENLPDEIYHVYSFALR

SMILES | Potency [1] | Potency [2] | Potency [3] | Potency [4] | Potency [5] | Potency [6]
CC1(C)CCC(C)(C)c2cc([C@@H](O)C(=O)Nc3ccc(C(=O)O)cc3F)ccc21 | inactive | 13.5 µM (active) | inactive | inactive | – | –
COc1ccc(C)c2sc(NC(=O)c3ccncc3)nc12 | 6.74 µM (active) | 0.849 µM (active) | inactive | inactive | – | –
CCC(=O)N[C@@H]1Cc2ccccc2[C@H](c2ccccc2)C1 | 9.52 µM (active) | 3.01 µM (active) | inactive | inactive | – | –
COc1ccc([C@@H]2N[C@H](C(=O)O)Cc3c2[nH]c2ccccc32)cc1CN1CCN(c2ccccc2F)CC1 | 13.5 µM (active) | inactive | inactive | inactive | – | –
CCC(=O)NS(=O)(=O)c1ccc(-c2c(-c3ccccc3)noc2C)cc1 | inactive | 6.74 µM (active) | inactive | inactive | – | –
CC(C)Nc1cc(-c2c[nH]c(C(=O)N[C@H](CO)c3cccc(Cl)c3)c2)c(Cl)cn1 | 19 µM (active) | 4.77 µM (active) | 20.5 µM (active) and 2.95 µM (active) | 8.17 µM (active) and 2.95 µM (active) | – | –
CO[C@@H](Cc1ccc(OCCc2nc(-c3ccccc3)oc2C)c2ccsc12)C(=O)O | inactive | 26.8 µM (active) | inactive | inactive | – | –
O=C(NCC(=O)N1CC[C@H](NC2CCC(O)(c3ccc(-c4ncccn4)cn3)CC2)C1)c1cccc(C(F)(F)F)c1 (stereo partly drawn) | inactive | inactive | inactive | inactive | – | –
C=C1CC[C@@H]2[C@](C)(CO)[C@H](O)CC[C@@]2(C)[C@@H]1C/C=C1/C(=O)OC[C@H]1O | inactive | inactive | 8.33 µM (active) | 7.42 µM (active) | – | –
Cc1cc(C)cc(NC(=O)Cc2ccc(OC(C)(C)C(=O)O)cc2)c1 | inactive | inactive | inactive | inactive | – | –
Cc1[nH]cnc1C1CCN(c2nc3cccc4c3n2CCC4=O)CC1 | 9.52 µM (active) | 9.52 µM (active) | inactive | inactive | – | –
Cc1nn(C)c(COc2ccc(N3CCN(S(=O)(=O)N(C)C)CC3)cc2)c1-c1cccc2c(CCCOc3cccc4ccccc34)c(C(=O)O)n(CCN3CCOCC3)c12 | inactive | 13.5 µM (active) | inactive | inactive | – | –
O=C(COc1ccc(Cl)cc1)NC1CCC(NC(=O)COc2ccc(Cl)cc2)CC1 (stereo not drawn) | inactive | inactive | inactive | inactive | – | –
CN1CCC(c2c[nH]c3ccc(NC(=O)c4ccc(F)cc4)cc23)CC1 | 16.9 µM (active) | inactive | inactive | inactive | – | –
Cc1cc(Nc2ncc(Cl)c(Nc3ccccc3S(=O)(=O)C(C)C)n2)c(OC(C)C)cc1C1CCNCC1 | 16.9 µM (active) | 3.38 µM (active) | 3.25 µM (active) and 5.25 µM (active) | 2.9 µM (active) and 3.72 µM (active) | – | –
CCn1nnnc1NCc1ccc(C(C)C)cc1 | inactive | 7.56 µM (active) | inactive | inactive | – | –
O=S(=O)(NC1CCNCC1)c1cc(S(=O)(=O)c2ccccc2)ccc1C(F)(F)F | inactive | inactive | inactive | inactive | – | –
CCc1c(CC(N)=O)c2cc(OCCCP(=O)(O)O)ccc2n1Cc1ccccc1 | inactive | inactive | inactive | inactive | – | –
O=c1ccn([C@@H]2O[C@H](CO)[C@@H](O)[C@H]2O)c(=O)[nH]1 | inactive | inactive | inactive | inactive | – | –
CCOC(=O)[C@H](CCc1ccccc1)CC1(C(=O)N[C@H]2CCc3ccccc3N(CC(=O)O)C2=O)CCCC1 | inactive | inactive | inactive | inactive | – | –
CCn1c2ccccc2c2cc(CNC)ccc21 | 9.52 µM (active) | inactive | 23 µM (active) | 23 µM (active) | – | –
CCC(C)C(N)C1=NC(C(=O)N[C@@H](CC(C)C)C(=O)N[C@H](CCC(=O)O)C(=O)N[C@H](C(=O)N[C@H]2CCCCNC(=O)[C@H](CC(N)=O)NC(=O)[C@@H](CC(=O)O)NC(=O)[C@H](Cc3cnc[nH]3)NC(=O)[C@@H](Cc3ccccc3)NC(=O)[C@H]([C@@H](C)CC)NC(=O)[C@@H](CCCN)NC2=O)[C@@H](C)CC)CS1 (stereo partly drawn) (X1-L[dE]IK[dOrn]I[dF]H[dD]N; lactam 4-C) | – | – | – | – | 2.94 µM (active) | –
C=Cc1cc(O)cc2nc(-c3ccc(O)c(F)c3)oc12 | – | – | – | – | 44.7 µM (active) | –
C#Cc1cnc2[nH]c(=O)n(C(CC)CC)c2n1 | – | – | – | – | – | inactive
O=C(NC[C@H](O)CN1CCc2ccccc2C1)c1cc(NC2COC2)ncn1 | – | – | – | – | – | inactive
